# The supplement of paper PMC12819154, “High-throughput peptide-centric local stability assay extends protein–ligand identification to membrane proteins, tissues and bacteria” (Nature Structural & Molecular Biology, 2025)
# Compound: Nc1ncnc2c1ncn2[C@@H]1O[C@H](COP(=O)(O)OP(=O)(O)OP(=O)(O)O)[C@@H](O)[C@H]1O [adenosine 5'-triphosphate]
# Assay: log2 fold change of tryptic peptide abundance, ligand vs vehicle (limited proteolysis) (log2 ratio); higher = more trypsin-susceptible (destabilized)
# Conditions: ligand concentration: 5 mM; sample: E. coli desalted lysate; replicate design: treated before aliquoting
# Description: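 HT-PELSA: desalted E. coli K-12 BW25113 lysate (with 12 mM MgCl2) incubated with 5 mM ATP (pH 7) or water for 30 min at 25 C, then a 4 min trypsin pulse at 22 C. Peptides were quantified by DIA-MS (4 replicates). Value is the peptide log2 fold change (treated/control); negative = stabilized. Scale: negative = ligand-stabilized region.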
# 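Also: lysate desalted by size exclusion to strip endogenous ATP, peptide intensities built from DIA-NN precursor signals, and peptides missing any value discarded before comparison.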
# Sequence of UniProt P52108 (P52108 whole entry): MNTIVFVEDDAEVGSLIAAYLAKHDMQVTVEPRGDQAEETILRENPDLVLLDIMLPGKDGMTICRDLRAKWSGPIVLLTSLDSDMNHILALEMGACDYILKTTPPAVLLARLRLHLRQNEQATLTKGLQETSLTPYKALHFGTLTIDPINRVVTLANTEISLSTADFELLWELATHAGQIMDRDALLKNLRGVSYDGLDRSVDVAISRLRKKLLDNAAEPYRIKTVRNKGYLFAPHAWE
# Sequence of UniProt P26646 (P26646 whole entry): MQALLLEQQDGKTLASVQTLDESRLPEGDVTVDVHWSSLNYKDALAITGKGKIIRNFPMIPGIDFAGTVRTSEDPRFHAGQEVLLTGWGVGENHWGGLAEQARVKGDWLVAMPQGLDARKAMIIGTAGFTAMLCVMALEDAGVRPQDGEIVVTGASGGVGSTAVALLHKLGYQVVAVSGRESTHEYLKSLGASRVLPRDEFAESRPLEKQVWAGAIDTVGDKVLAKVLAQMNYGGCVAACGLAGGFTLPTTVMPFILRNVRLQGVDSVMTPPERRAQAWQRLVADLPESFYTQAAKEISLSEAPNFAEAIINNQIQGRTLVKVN
# Sequence of UniProt P00561 (P00561 whole entry): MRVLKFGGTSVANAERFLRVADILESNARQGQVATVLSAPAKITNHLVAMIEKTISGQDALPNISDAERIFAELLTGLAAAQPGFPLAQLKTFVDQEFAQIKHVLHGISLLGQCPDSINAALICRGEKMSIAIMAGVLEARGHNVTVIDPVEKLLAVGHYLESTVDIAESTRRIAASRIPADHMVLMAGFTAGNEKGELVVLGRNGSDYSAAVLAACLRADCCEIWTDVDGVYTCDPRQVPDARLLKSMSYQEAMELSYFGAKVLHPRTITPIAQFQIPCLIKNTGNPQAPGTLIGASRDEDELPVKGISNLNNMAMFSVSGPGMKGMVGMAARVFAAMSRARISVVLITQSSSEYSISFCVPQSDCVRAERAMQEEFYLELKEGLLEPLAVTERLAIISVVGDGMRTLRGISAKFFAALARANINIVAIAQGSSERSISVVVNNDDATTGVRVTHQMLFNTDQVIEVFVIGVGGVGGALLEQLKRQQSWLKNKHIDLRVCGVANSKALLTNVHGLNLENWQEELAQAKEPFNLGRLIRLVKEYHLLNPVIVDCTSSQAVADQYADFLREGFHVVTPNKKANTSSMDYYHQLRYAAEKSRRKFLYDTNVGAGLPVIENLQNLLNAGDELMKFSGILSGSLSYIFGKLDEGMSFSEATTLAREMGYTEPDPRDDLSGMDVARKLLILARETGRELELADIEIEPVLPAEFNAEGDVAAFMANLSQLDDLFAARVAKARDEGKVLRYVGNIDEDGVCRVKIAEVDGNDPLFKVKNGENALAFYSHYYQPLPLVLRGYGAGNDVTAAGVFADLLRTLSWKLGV
# Sequence of UniProt P07109 (P07109 whole entry): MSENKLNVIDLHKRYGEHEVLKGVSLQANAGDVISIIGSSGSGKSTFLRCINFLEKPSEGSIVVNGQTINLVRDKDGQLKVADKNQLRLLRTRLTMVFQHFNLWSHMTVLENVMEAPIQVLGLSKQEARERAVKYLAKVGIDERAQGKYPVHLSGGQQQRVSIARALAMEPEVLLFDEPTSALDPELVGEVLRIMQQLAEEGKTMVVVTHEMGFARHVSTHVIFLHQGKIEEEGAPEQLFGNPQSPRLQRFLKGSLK
# Sequence of UniProt P39359 (P39359 whole entry): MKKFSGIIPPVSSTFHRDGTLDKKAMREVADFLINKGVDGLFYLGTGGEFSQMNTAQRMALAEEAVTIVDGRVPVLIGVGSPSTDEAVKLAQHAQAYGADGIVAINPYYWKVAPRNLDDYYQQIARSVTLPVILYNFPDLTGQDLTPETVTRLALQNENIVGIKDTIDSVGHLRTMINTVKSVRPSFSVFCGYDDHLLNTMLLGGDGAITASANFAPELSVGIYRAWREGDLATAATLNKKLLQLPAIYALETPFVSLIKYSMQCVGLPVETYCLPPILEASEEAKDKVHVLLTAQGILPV
# Sequence of UniProt P37769 (P37769 whole entry): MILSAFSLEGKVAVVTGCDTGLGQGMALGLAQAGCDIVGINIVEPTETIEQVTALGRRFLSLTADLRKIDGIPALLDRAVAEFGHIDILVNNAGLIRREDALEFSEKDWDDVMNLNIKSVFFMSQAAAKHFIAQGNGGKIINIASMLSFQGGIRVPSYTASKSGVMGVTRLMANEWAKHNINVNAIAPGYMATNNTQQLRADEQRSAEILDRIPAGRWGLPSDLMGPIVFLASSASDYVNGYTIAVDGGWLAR
# Sequence of UniProt P0ACU0 (P0ACU0 whole entry): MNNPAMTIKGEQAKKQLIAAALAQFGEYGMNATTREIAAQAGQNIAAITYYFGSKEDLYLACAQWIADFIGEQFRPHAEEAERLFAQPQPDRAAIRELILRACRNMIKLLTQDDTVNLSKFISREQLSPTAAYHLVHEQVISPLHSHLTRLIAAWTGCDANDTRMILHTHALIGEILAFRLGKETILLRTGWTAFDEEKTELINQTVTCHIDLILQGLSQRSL
# Sequence of UniProt P0ADM4 (P0ADM4 whole entry): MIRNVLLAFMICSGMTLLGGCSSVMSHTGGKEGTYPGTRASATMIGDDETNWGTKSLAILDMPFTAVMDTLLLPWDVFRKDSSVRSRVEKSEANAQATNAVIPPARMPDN
# Sequence of UniProt P0AB77 (P0AB77 whole entry): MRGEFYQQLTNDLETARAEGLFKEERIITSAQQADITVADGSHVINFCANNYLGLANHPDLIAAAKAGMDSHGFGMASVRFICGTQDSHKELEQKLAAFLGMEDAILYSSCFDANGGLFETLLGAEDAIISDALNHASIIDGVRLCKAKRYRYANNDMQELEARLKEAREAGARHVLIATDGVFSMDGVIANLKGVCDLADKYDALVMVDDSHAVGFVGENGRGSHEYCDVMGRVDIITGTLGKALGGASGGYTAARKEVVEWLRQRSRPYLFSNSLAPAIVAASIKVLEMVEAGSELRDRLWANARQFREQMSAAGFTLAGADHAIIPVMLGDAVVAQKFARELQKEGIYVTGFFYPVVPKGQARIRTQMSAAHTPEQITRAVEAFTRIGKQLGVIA
# Sequence of UniProt P28634 (P28634 whole entry): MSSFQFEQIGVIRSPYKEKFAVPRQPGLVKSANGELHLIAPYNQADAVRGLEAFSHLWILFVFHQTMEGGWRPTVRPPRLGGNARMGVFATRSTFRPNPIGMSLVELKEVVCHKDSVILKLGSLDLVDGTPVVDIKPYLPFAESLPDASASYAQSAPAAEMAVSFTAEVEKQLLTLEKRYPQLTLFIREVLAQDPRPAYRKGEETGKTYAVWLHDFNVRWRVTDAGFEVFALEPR
# Sequence of UniProt P46850 (P46850 whole entry): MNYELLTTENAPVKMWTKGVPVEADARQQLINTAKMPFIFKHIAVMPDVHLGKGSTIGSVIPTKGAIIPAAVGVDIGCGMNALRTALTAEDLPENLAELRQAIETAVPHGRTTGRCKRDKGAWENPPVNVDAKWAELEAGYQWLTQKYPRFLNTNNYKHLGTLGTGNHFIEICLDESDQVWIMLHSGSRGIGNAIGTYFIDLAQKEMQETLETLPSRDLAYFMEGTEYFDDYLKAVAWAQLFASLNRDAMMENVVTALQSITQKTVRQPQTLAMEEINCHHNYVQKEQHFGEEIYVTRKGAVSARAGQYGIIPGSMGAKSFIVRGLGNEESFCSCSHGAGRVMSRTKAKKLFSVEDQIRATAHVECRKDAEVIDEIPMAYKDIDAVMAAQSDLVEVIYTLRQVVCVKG
# Sequence of UniProt Q47622 (Q47622 whole entry): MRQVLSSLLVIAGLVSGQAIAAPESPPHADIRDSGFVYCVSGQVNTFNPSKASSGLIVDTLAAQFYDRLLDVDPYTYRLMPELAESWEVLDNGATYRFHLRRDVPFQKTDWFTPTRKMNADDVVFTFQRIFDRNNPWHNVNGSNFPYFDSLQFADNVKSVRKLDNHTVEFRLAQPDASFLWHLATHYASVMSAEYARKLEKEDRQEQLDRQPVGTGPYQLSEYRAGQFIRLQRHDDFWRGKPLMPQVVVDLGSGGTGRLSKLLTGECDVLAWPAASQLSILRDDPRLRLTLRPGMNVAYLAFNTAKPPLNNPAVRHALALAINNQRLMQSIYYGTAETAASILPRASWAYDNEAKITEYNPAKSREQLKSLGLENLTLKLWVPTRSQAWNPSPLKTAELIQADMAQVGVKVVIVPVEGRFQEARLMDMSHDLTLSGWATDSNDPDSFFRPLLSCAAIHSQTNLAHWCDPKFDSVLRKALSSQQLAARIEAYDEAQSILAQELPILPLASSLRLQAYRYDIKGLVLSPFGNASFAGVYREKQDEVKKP
# Sequence of UniProt P06709 (P06709 whole entry): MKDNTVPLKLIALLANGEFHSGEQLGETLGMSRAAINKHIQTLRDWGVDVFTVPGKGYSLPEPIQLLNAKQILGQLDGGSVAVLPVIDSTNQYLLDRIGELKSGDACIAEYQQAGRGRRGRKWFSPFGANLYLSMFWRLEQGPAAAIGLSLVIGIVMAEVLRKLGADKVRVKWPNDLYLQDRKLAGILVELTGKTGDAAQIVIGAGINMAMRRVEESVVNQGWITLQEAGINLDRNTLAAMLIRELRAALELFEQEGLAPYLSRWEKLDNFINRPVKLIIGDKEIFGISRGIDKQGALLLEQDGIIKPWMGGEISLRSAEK
# Sequence of UniProt P39199 (P39199 whole entry): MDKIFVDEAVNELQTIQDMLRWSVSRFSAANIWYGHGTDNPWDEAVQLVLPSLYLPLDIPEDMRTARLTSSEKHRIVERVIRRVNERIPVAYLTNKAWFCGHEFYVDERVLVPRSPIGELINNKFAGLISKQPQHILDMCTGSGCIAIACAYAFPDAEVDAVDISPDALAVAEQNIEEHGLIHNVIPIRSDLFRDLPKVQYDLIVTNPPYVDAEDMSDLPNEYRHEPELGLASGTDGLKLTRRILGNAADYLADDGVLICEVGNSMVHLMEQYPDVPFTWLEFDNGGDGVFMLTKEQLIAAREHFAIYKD
# Sequence of UniProt P39274 (P39274 whole entry): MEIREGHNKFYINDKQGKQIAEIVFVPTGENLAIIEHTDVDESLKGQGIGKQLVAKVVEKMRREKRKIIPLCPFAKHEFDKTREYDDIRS
row,Target,log2 fold change
1,"UniProt P77485 (peptide sequence: GTVAVTSDAR, peptide start residue: 461)",-0.644
2,"UniProt P39359 (peptide sequence: EGDLATAATLNKK, peptide start residue: 229)",-1.33
3,"UniProt P77265 (peptide sequence: QHPEFYLR, peptide start residue: 103)",-0.556
4,"UniProt P76053 (peptide sequence: NVLIIHGK, peptide start residue: 116)",0.613
5,"UniProt P77499 (peptide sequence: SVNVGFSGGEK, peptide start residue: 141)",-0.896
6,"UniProt P27238 (peptide sequence: NKMTTEELAECLGVAK, peptide start residue: 6)",0.577
7,"UniProt P24232 (peptide sequence: MFTHNPELKEIFNMSNQR, peptide start residue: 32)",-1.5
8,"UniProt P42630 (peptide sequence: ITAWKGQEELLSK, peptide start residue: 129)",0.565
9,"UniProt P10443 (peptide sequence: GLPVVATNDVR, peptide start residue: 193)",0.539
10,"UniProt P28634 (peptide sequence: WRVTDAGFEVFALEPR, peptide start residue: 220)",0.789
11,"UniProt P39199 (peptide sequence: AWFCGHEFYVDER, peptide start residue: 97)",1.88
12,"UniProt P30855 (peptide sequence: YSQTSAGR, peptide start residue: 888)",0.38
13,"UniProt P00561 (peptide sequence: NKHIDLR, peptide start residue: 493)",1.32
14,"UniProt P46850 (peptide sequence: KDAEVIDEIPMAYK, peptide start residue: 368)",-0.573
15,"UniProt P24182 (peptide sequence: LMGDKVSAIAAMKK, peptide start residue: 112)",-1.24
16,"UniProt P52612 (peptide sequence: DRGQHVLLIMDSLTR, peptide start residue: 262)",-1.35
17,"UniProt P37617 (peptide sequence: DEQAAEEPQASR, peptide start residue: 113)",2.93
18,"UniProt P0ADM4 (peptide sequence: EGTYPGTR, peptide start residue: 32)",-0.36
19,"UniProt P21507 (peptide sequence: DVLGSAPTGTGK, peptide start residue: 43)",-3.34
20,"UniProt P02925 (peptide sequence: IAGDYIAKK, peptide start residue: 136)",1.27

row,Target,log2 fold change
1,"UniProt P26646 (peptide sequence: ESTHEYLK, peptide start residue: 181)",0.217
2,"UniProt P05804 (peptide sequence: DKNHPSVVMWSIANEPDTRPQGAR, peptide start residue: 399)",-0.737
3,"UniProt P37339 (peptide sequence: AFCDQNGIR, peptide start residue: 75)",0.681
4,"UniProt P07109 (peptide sequence: YGEHEVLK, peptide start residue: 15)",-1.13
5,"UniProt P76938 (peptide sequence: RVHAQVMDYLTNGIPERPAR, peptide start residue: 137)",0.412
6,"UniProt P33594 (peptide sequence: VLQNAVLPAFPVRR, peptide start residue: 249)",0.401
7,"UniProt P32143 (peptide sequence: AGIPDCDQTR, peptide start residue: 282)",-2.48
8,"UniProt P37769 (peptide sequence: LMANEWAK, peptide start residue: 171)",-0.444
9,"UniProt P52108 (peptide sequence: KKLLDNAAEPYR, peptide start residue: 211)",0.266
10,"UniProt Q47622 (peptide sequence: KMNADDVVFTFQR, peptide start residue: 117)",1.14
11,"UniProt P75682 (peptide sequence: AWRDGDVAK, peptide start residue: 229)",-1.32
12,"UniProt P15081 (peptide sequence: AFDTLCQQGR, peptide start residue: 30)",-0.599
13,"UniProt P61517 (peptide sequence: DLDVTATNR, peptide start residue: 190)",0.547
14,"UniProt P0ACU0 (peptide sequence: LLTQDDTVNLSK, peptide start residue: 109)",0.555
15,"UniProt P28903 (peptide sequence: DGCKVPFK, peptide start residue: 9)",-0.869
16,"UniProt P21693 (peptide sequence: ELADQVAGELRR, peptide start residue: 82)",-1.53
17,"UniProt P39274 (peptide sequence: FYINDKQGK, peptide start residue: 10)",0.423
18,"UniProt P06709 (peptide sequence: VKWPNDLYLQDR, peptide start residue: 171)",-0.523
19,"UniProt P0AB77 (peptide sequence: AGMDSHGFGMASVR, peptide start residue: 67)",-0.449
